Data taken from PubChem BioAssay (NCATS).
Records with an inconclusive call do not appear. The source made the active and inactive calls. The call rests on the fitted dose curve; in most records, active means well fitted curve in the direction sought with a large enough effect; inconclusive means small, poorly fitted or top-dose-only effect, or another doubt; inactive means no such curve, though single readings can be large; an effect the other way counts as inactive or inconclusive.

What was measured:
[1] = qHTS of pediatric cancer cell lines to identify multiple opportunities for drug repurposing: Primary screen for NB1643 cells (AID 1347099); further: nearly all actives have a fitted effect of over 50% in size
In short: (§1)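 Cells seeded at 500-1,000 cells/well in growth media, rested 5 hours at 37 degrees C, 5% CO2, then dosed; MIPE compounds at 11-point (from 0.78 nM) and NPC at 8-point (from 0.59 nM) final concentrations. Viability by CellTiter-Glo luminescence after 48 hours.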

[2] = qHTS of pediatric cancer cell lines to identify multiple opportunities for drug repurposing: Primary screen for LAN-5 cells (AID 1347100)
In short: (§2)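 Cells (500-1,000/well) rested 5 h, then received compounds for 48 h; metabolically active cells were measured by CellTiter-Glo luminescence. Final concentrations spanned up to 46 µM (MIPE, 11-point) or 0.59 nM-46 µM (NPC, 8-point) in primary screens, 11-point in follow-ups.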

[3] = qHTS of pediatric cancer cell lines to identify multiple opportunities for drug repurposing: Primary screen for BT-12 cells (AID 1347101); further: nearly all actives have a fitted effect of over 25% in size
In short: as §2

[4] = qHTS of pediatric cancer cell lines to identify multiple opportunities for drug repurposing: Primary screen for Rh18 cells (AID 1347102); further: nearly all actives have a fitted effect of over 65% in size
In short: as §2

[5] = qHTS of pediatric cancer cell lines to identify multiple opportunities for drug repurposing: Primary screen for OHS-50 cells (AID 1347103); further: nearly all actives have a fitted effect of over 40% in size
In short: as §2

[6] = qHTS of pediatric cancer cell lines to identify multiple opportunities for drug repurposing: Primary screen for RD cells (AID 1347104); further: nearly all actives have a fitted effect of over 55% in size
In short: as §1

[7] = qHTS of pediatric cancer cell lines to identify multiple opportunities for drug repurposing: Primary screen for MG 63 (6-TG R) cells (AID 1347105); further: nearly all actives have a fitted effect of over 50% in size
In short: as §1

[8] = qHTS of pediatric cancer cell lines to identify multiple opportunities for drug repurposing: Primary screen for control Hh wild type fibroblast cells (AID 1347106);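 further: series mostly up to about 46 µM; a drop in luminescence marks cytotoxicity and a rise apparent proliferation; nearly all actives have a fitted effect of over 55% in size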
In short: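 Viability after 48 h compound treatment at 37C, 500-1,000 cells/well, read as ATP luminescence with CellTiter-Glo. Primary screens used 11-point (MIPE, 0.78 nM-46 µM) or 8-point (NPC, 0.59 nM-46 µM) final concentrations; follow-up screens used 11-point dilutions.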

[9] = qHTS of pediatric cancer cell lines to identify multiple opportunities for drug repurposing: Primary screen for Rh30 cells (AID 1347107); further: series mostly up to about 46 µM; nearly all actives have a fitted effect of over 75% in size
In short: as §2

[10] = qHTS of pediatric cancer cell lines to identify multiple opportunities for drug repurposing: Primary screen for Rh41 cells (AID 1347108);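 further: series mostly up to about 46 µM; luminescence drop marks cytotoxic hits; nearly all actives have a fitted effect of over 70% in size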
In short: as §1

Measured: Potency

CC(N)CCCC(C)(C)O (stereo not given)
inactive: all assays above

Cc1ccsc1C(=CCCN1CCC[C@@H](C(=O)O)C1)c1sccc1C
inactive: all assays above

COc1ccccc1OCC(O)CO (stereo not given)
inactive: all assays above

O=C(O)COC(=O)Cc1ccccc1Nc1c(Cl)cccc1Cl
inactive: all assays above

CC1(C)[C@@H](OC(=O)CCC(=O)O)CC[C@]2(C)[C@H]3C(=O)C=C4[C@@H]5C[C@@](C)(C(=O)O)CC[C@]5(C)CC[C@@]4(C)[C@]3(C)CC[C@@H]12
inactive: all assays above

NC(=O)CCCCC1CCSS1 (stereo not given)
inactive: all assays above

CN[C@@H]1[C@H](O)[C@H](NC)[C@H]2O[C@@]3(O)C(=O)C[C@@H](C)O[C@H]3O[C@@H]2[C@H]1O
inactive: all assays above

Cc1c(NC(C)C)c(=O)n(-c2ccccc2)n1C
inactive: all assays above

CN1CC(=O)NC1=N
inactive: all assays above

C[N+](C)(C)CC[N+]1(C)Cc2c(Cl)c(Cl)c(Cl)c(Cl)c2C1
inactive: all assays above

OCc1ccc(Cl)cc1Cl
inactive: all assays above

CCOc1cc(NC(C)=O)ccc1C(=O)OC
inactive: all assays above

Cc1ccc(C(C)C)c(O)c1
inactive: all assays above

C/C(=C(\CCO)SS/C(CCO)=C(\C)N(C=O)Cc1cnc(C)nc1N)N(C=O)Cc1cnc(C)nc1N
inactive: all assays above

O=C(/C=C/c1ccccc1)OCc1ccccc1
inactive: all assays above

CC(C)=CCC[C@@](C)(O)[C@H]1CC=C(C)CC1
inactive: all assays above

CC[N+](C)(CC)CCOC(=O)C1c2ccccc2Oc2ccccc21
inactive: all assays above

O=C(c1ccccc1)C(O)c1ccccc1 (stereo not given)
inactive: all assays above

Cc1cc(NC(=O)C2=C(O)c3ccccc3S(=O)(=O)N2C)no1
inactive: all assays above

CC(C)(C)NCC(O)COc1cccc2c1CCC(=O)N2 (stereo not given)
inactive: all assays above

CCCCCOC(=O)Nc1nc(=O)n([C@@H]2O[C@H](C)[C@@H](O)[C@H]2O)cc1F
inactive: all assays above

CC(O)CCCCn1c(=O)c2c(ncn2C)n(C)c1=O (stereo not given)
inactive: all assays above

O=C(/C=C/c1ccc(O)c(O)c1)O[C@@H]1C[C@@](OC(=O)/C=C/c2ccc(O)c(O)c2)(C(=O)O)C[C@@H](O)[C@@H]1O
inactive: all assays above
